Experimental findings from PubChem BioAssay (NCATS) are described below.

Inconclusive results are not listed. Entries that show only a call come without a potency. Active and inactive are the calls of the source. Calls follow the shape of the dose curve; as a rule, active = well fitted inhibition curve with a large enough effect; inconclusive = small, poorly fitted or top-dose-only effect; inactive = flat fitted curve, though single readings scatter.
Potency is read from the fitted curve at half-maximal effect.

The test system of one test is ICS. The test is described as follows: qHTS profiling for inhibitors of Plasmodium falciparum proliferation (AID 504749). Also: nearly all actives have a fitted effect of over 60% in size. As to conditions: P. falciparum in erythrocytes, SYBR Green DNA, 72 h; series mostly up to 28.7 µM. In short, it runs like this: (§1)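 Readout was DNA-dye fluorescence from lysed cultures, ex 485/em 535 nm. Parasitized red cells had grown 72 h with compound; data scaled between 0.29 uM artemisinin and DMSO wells and corrected using vehicle-only plates.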
For orientation: Quantitative high-throughput screening tests each substance at several concentrations.
For the compound `CN(C)[C@H]1C(=O)C(C(=O)NCN2CCCC2)=C(O)[C@]2(O)C(=O)C3=C(O)c4c(O)cccc4[C@](C)(O)[C@H]3C[C@H]12`, the Potency entry is “inactive”.

For `C[C@]12CC[C@H]3c4ccc(O)cc4CC[C@@H]3[C@H]1CC[C@@H]2OC(=O)CCC1CCCC1`, the Potency is 3.16 µM (active).

Turning to `Cc1cn([C@H]2C[C@H](N=[N+]=[N-])[C@H](CO)O2)c(=O)[nH]c1=O`, the Potency result was “inactive”.

On to `O=C(O)[C@@H](S)[C@H](S)C(=O)O`, for which the Potency is 8.91 µM (active).

Turning to `CC(C)(C)NC[C@@H](O)c1ccc(O)c(CO)n1`, the Potency result is “inactive”.

Consider `NS(=O)(=O)c1cc2c(cc1Cl)N[C@H](Cc1ccccc1)NS2(=O)=O`, for which the Potency result is “inactive”.

The test system of the next test is JCK. Described as above. As to conditions: P. falciparum in erythrocytes, SYBR Green DNA, 72 h; series mostly up to 28.7 µM. In short, it runs like this:
as §1
Take `CN(C)[C@H]1C(=O)C(C(=O)NCN2CCCC2)=C(O)[C@]2(O)C(=O)C3=C(O)c4c(O)cccc4[C@](C)(O)[C@H]3C[C@H]12`: the Potency result was “inactive”.

Regarding `C[C@]12CC[C@H]3c4ccc(O)cc4CC[C@@H]3[C@H]1CC[C@@H]2OC(=O)CCC1CCCC1`, the Potency result was “inactive”.

For `Cc1cn([C@H]2C[C@H](N=[N+]=[N-])[C@H](CO)O2)c(=O)[nH]c1=O`, the Potency entry was “inactive”.

Turning to `O=C(O)[C@@H](S)[C@H](S)C(=O)O`, the Potency was 11.2 µM (active).

Consider `CC(C)(C)NC[C@@H](O)c1ccc(O)c(CO)n1`, for which the Potency entry was “inactive”.

As to `NS(=O)(=O)c1cc2c(cc1Cl)N[C@H](Cc1ccccc1)NS2(=O)=O`, the Potency entry was “inactive”.
